Rows were chosen to be rich in hits. Some 19% of all compounds tested hit in one or more screens of this group.
HT1080 IDH1KD tx: kills HT-1080 cells with IDH1 knockdown; HT-1080 IDH1 knockdown viability, ATP luminescence, 48 h; Potency, µM (highest dose often 46.1 µM), most hits filed as cytotoxic; actives 2% (n = 360,000); AID 686971
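CellTiter-Glo luminescence after 48 h compound exposure at 37 degrees C of IDH1-knockdown HT-1080 cells in 5% FBS RPMI. %Activity scaled between DMSO wells and cell-free media wells, with curves fitted and assigned curve classes.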
IL-1B inflam inh: inflammasome signaling inhibition, IL-1 beta readout; THP-1 LPS/ATP IL-1B secretion, AlphaLISA, 16 h; stronger effect = lower value; activity change, % at 57.5 µM; actives 4.7% (n = 360,000); in the data active = activity change below about -50%; inconclusive = mostly about -30% to -49%
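THP-1 cells pretreated 1 hr with compounds (up to 57.5 uM final), then stimulated with LPS (250 ng/mL final) plus ATP (1.25 mM final); secreted IL-1B measured by AlphaLISA after 16 hr, decreased signal indicating inhibition.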
HT1080NT lethal: kills 2HG-producing HT-1080-NT fibrosarcoma cells; Potency, µM (titrated, usually from 46.1 µM), hits mostly cytotoxic; AID 686970; HT-1080-NT fibrosarcoma viability, CellTiter-Glo ATP luminescence, 48 h; actives 1.6% (n = 360,000);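 note: NT is the 2HG producing partner of a matched IDH1 knockdown line; nearly all actives have a fitted effect of over 55% in size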
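Read-out is CellTiter-Glo luminescence after 10 minutes at room temperature, following 48 hours' compound treatment of HT-1080-NT cells (750 cells/well, RPMI, 5% FBS, 37 degrees C).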
TDP1 cell CPT: DT40-hTDP1 cell growth loss with CPT; chicken DT40 Tdp1-/-;hTDP1 cells + 20 nM CPT, ATP luminescence, 48 h; Potency, µM (top dose mostly 46.2 µM), most hits filed as inhibitors; actives 12% (n = 420,000); AID 686979; note: nearly all actives have a fitted effect of over 55% in size
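Chicken DT40 Tdp1-/- cells complemented with human TDP1, 400 cells/well, exposed to compounds plus 20 nM camptothecin for at least 48 h at 37 C; viability read as ATP content by CellTiter-Glo luminescence.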
TDP1 cell noCPT: qHTS for Inhibitors of human tyrosyl-DNA phosphodiesterase 1 (TDP1): qHTS in cells in absence of CPT | actives 15% (n = 420,000) | Potency, µM (top dose mostly 46.2 µM), most hits filed as inhibitors | DT40 Tdp1-/- hTDP1 cells, no CPT, ATP luminescence, 48 h; note: nearly all actives have a fitted effect of over 55% in size
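DT40 Tdp1-/-;hTDP1 cells, no CPT (DMSO vehicle only), 400 cells/well; compounds pin-transferred; ≥48 hr, 37 °C; CellTiter-Glo 30 min RT dark, luminescence read.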
Large screens that a line does not name were inactive; ! = not active in a repeat. Unless noted, calls come from the whole dose curve; as a rule, active = well fitted curve in the direction sought with a large enough effect; inconclusive = small, poorly fitted or top-dose-only effect, or another doubt; inactive = no such curve, though single readings can be large; an effect the other way counts as inactive or inconclusive.

CCOc1ccccc1N1CC(C(=O)NC2CCCCCC2)CC1=O (configuration not stated)	none
O=C(CSC1=NCCN1)Nc1cccc(C(F)(F)F)c1	HT1080 IDH1KD tx 25.9µM, IL-1B inflam inh -98.9, TDP1 cell CPT 20.6µM, TDP1 cell noCPT inconclusive
Cc1cc(N2CCN(C)CC2)ccc1NC(=O)c1ccc(-c2ccc(Cl)cc2)o1	HT1080 IDH1KD tx 23µM, IL-1B inflam inh inconclusive, HT1080NT lethal 23µM, TDP1 cell CPT inconclusive, TDP1 cell noCPT inconclusive
CCCc1c(C(=O)N/N=C/c2cccnc2)nnn1-c1nonc1N	none
Cc1cc(C)cc(C(O)c2ncc(-c3cccc(C(F)(F)F)c3)[nH]2)c1 (configuration not stated)	HT1080 IDH1KD tx inconclusive, HT1080NT lethal inconclusive, TDP1 cell CPT inconclusive, TDP1 cell noCPT inconclusive
O=C1/C(=C/c2cccs2)SC(=S)N1CCC(=O)N1CCCCC1CCO (configuration not stated)	IL-1B inflam inh -56, TDP1 cell CPT inconclusive, TDP1 cell noCPT inconclusive
O=S1(=O)CC(N2CCN(Cc3ccccc3F)CC2)CN1Cc1cn(Cc2cccc(Cl)c2)nn1 (configuration not stated)	TDP1 cell CPT inconclusive, TDP1 cell noCPT 21µM
COc1ccccc1/C=C1\SC(=S)N(CCC(=O)N2CCCCC2CCO)C1=O (configuration not stated)	IL-1B inflam inh inconclusive, TDP1 cell CPT 16µM, TDP1 cell noCPT inconclusive
Cc1cc(C(=O)N2CCCC2(C)C(=O)NCC(C)C)nn1C(C)(C)C (configuration not stated)	none
CC(=O)c1nn(-c2ccc(Br)cc2)cc1C(=O)c1ccccc1	none
C(=C\c1ccco1)/C1=NN(c2ccccc2)C(c2ccco2)C1 (configuration not stated)	TDP1 cell CPT inconclusive, TDP1 cell noCPT 23µM
COc1ccc(Nc2nc(OC)nc(N3CCOCC3)n2)cc1	none
CNc1cncc(-c2cccc(C(=O)N(C)C)c2)n1	TDP1 cell noCPT inconclusive
COC(=O)c1c(NC(=O)CCNCc2ccco2)sc2c1CCC2	HT1080 IDH1KD tx inconclusive, IL-1B inflam inh -51, HT1080NT lethal inconclusive, TDP1 cell CPT 23µM, TDP1 cell noCPT inconclusive
O=C(NC1CCCC1)c1ccc(CS(=O)(=O)Cc2ccccc2Cl)o1	TDP1 cell CPT inconclusive
CC1(c2nnnn2-c2ccc3c(c2)OCCO3)CCC(=O)N1CC(F)(F)F (configuration not stated)	none
CN(C)S(=O)(=O)c1cc(NC(=O)COC(=O)c2nc(Cl)ccc2Cl)ccc1Cl	none
Cc1ccc(Nc2nc(Nc3ccc(C)c(C)c3)nc(N3CCOCC3)n2)cc1C	TDP1 cell CPT 15µM, TDP1 cell noCPT 10µM (no result: HT1080 IDH1KD tx, IL-1B inflam inh, HT1080NT lethal)
Cc1ccc(N=Cc2cc(Cc3ccccc3Cl)cc([N+](=O)[O-])c2O)c(O)c1	HT1080NT lethal inconclusive, TDP1 cell CPT inconclusive
CC1C(=O)N2CCCc3cc(S(=O)(=O)NCCc4ccccc4)cc1c32 (configuration not stated)	TDP1 cell CPT inconclusive
Cc1ccc(NC(=O)CN(C)C(C)C(=O)Nc2ccc(S(=O)(=O)N3CCCC3)cc2)cc1 (configuration not stated)	TDP1 cell CPT 18.4µM, TDP1 cell noCPT 23.1µM
CC1CCCC(NC(=O)CSc2nncs2)C1C (configuration not stated)	TDP1 cell noCPT inconclusive
O=C(Nc1cccc2c1CCCC2)c1cc(C2CCCCN2C(=O)c2cccs2)on1 (configuration not stated)	HT1080 IDH1KD tx inconclusive, HT1080NT lethal inconclusive, TDP1 cell CPT 8.2µM, TDP1 cell noCPT 8.2µM
CCN(CC)CC(=O)c1c(C)n(C)c2ccc(OC)cc12	none (no result: HT1080 IDH1KD tx, IL-1B inflam inh, HT1080NT lethal)
CCCCSCCCNC(=O)c1ccc2c(c1)N(CC)C(=O)c1ccccc1S2=O (configuration not stated)	TDP1 cell CPT 18µM, TDP1 cell noCPT inconclusive
COc1ccc2c(c1)C(CC(C)=O)N(c1ccc(-c3cccnc3)cc1)C(c1ccsc1)=C2 (configuration not stated)	TDP1 cell CPT inconclusive, TDP1 cell noCPT inconclusive
COC(=O)CCCCCN1C(=O)NC(c2ccccc2)C(C(=O)OCc2ccccc2)=C1C (configuration not stated)	TDP1 cell CPT 20.6µM, TDP1 cell noCPT 16.4µM
CCCNC(=O)C1(C)CCN(Cc2cc(C(F)(F)F)ccc2Cl)C1 (configuration not stated)	TDP1 cell CPT 23µM, TDP1 cell noCPT 15µM
COc1ccc(Nc2nnc(Cc3ccncc3)c3ccccc23)c(OC)c1	IL-1B inflam inh -57
CSCCC(NS(=O)(=O)c1ccc2c(c1)OCCO2)C(=O)N(C)Cc1ccccc1F (configuration not stated)	TDP1 cell CPT inconclusive, TDP1 cell noCPT 20.6µM
COC(=O)c1ccc(N(C(=O)CNC(=O)c2ccco2)C(C(=O)NC2CCCC2)c2ccco2)cc1 (configuration not stated)	TDP1 cell CPT inconclusive, TDP1 cell noCPT 23.1µM
COc1ccc(-c2nc3cncnc3n(-c3ccccc3)c2=O)cc1	none (no result: HT1080 IDH1KD tx, IL-1B inflam inh, HT1080NT lethal)
O=C(CC1(O)C(=O)Nc2cc(Cl)cc(Cl)c21)c1ccncc1 (configuration not stated)	HT1080 IDH1KD tx inconclusive, IL-1B inflam inh -100, TDP1 cell CPT inconclusive, TDP1 cell noCPT inconclusive
COc1ccc(/C=N/NC(=O)c2cc(-c3ccc(C)cc3C)nc3ccccc23)cc1COC(C)=O	TDP1 cell CPT inconclusive, TDP1 cell noCPT 1.46µM
O=C(NCc1ccccc1)C(c1cccc2ccccc12)n1c(=O)c(-c2ccco2)nc2ccccc21 (configuration not stated)	TDP1 cell CPT inconclusive, TDP1 cell noCPT inconclusive
CC(C)(C)c1cc(C(=O)NNc2cc(C(F)(F)F)ccc2Cl)n(Cc2ccccc2)n1	HT1080 IDH1KD tx inconclusive, IL-1B inflam inh -80.2, HT1080NT lethal inconclusive, TDP1 cell CPT inconclusive, TDP1 cell noCPT 20.6µM
COc1cc(C(=O)COC(=O)c2cnc(C)cn2)ccc1OC(F)F	none
Cc1cc(Nc2cccc(Cl)c2)nc(N2CCOCC2)n1	TDP1 cell CPT 15µM, TDP1 cell noCPT inconclusive
CCOC(=O)c1ccc(NC(=O)CCn2nnc3ccccc32)cc1	none
